An excerpt weighted towards active compounds, which were near 12% of everything screened.
Lmaj promast = Leishmania major promastigote growth inhibition, primary screen; Leishmania major promastigotes, resazurin fluorescence viability; inhibition, % at 10 µM; hit rate 9% among 200,000; AID 1063, 2008; in the data active = inhibition above about 50%;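 also: promastigotes grown with compound for 44 hours at 28 °C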
Arbovirus anti = antivirals against arbovirus infection, primary screen, cell-based, full library, 10K replicate subset | arbovirus infection cell-based antiviral screen | inhibition, % at 10 µM | hit rate 0.37% among 200,000; in the data active = inhibition above about 30%
WT yeast gro inh = growth inhibition of WT strain, primary screen, mitochondrial fusion inhibitor project, WT and mutant strains, chemical genetic. mitochondrial fusion phenotypic screen. inhibition, % at 10 µM. hit rate 2.1% among 190,000. AID 1362, 2008; in the data active = inhibition above about 58%; tested in S. cerevisiae
CHOP inhibitor = inhibitors of CHOP promoter induction, primary screen, cell-based, unfolded protein response, luciferase reporter | CHO-K1 CHOP-promoter luciferase, tunicamycin-induced, 15-18 h | inhibition, % at 10 µM | hit rate 3.8% among 220,000;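 active = compounds that reduced the stress-induced luciferase reporter signal by more than about 70% of percent inhibition, limit read from the data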
Of the large screens only hits and unclear results are named; the others gave an inactive call.

CCOC(=O)C1=C(C)NC(C)=C(C(=O)OCC)C1C(=O)OCC(=O)N(C)C	none (no result: Lmaj promast, Arbovirus anti, WT yeast gro inh)
COc1cc(NC(=O)c2cc3c(Cl)nc4ccccc4c3s2)cc(OC)c1OC	Lmaj promast 57
O=S(=O)(NCCCN1CCOCC1)c1ccc2c(c1)OCCO2	none
c1ccc(CN(Cc2ccccc2)c2nn[nH]n2)cc1	none
CN(C)CCN(C(=O)c1ccc(S(=O)(=O)N(C)c2ccccc2)cc1)c1nc2cc3c(cc2s1)OCCO3	none (no result: Lmaj promast, Arbovirus anti, WT yeast gro inh)
COc1ccc(O)c(/C=N/n2c(-c3ccco3)csc2=Nc2cccnc2)c1	Lmaj promast 91
CCN1C(=O)c2cccc3c(S(=O)(=O)NCCc4c[nH]c5ccccc45)ccc1c23	Lmaj promast 99
Cc1ccc(Nc2nc(N3CCOCC3)c3ccccc3n2)cc1	Lmaj promast 88.1
Cc1cc2ncn(C(=O)c3c(-c4ccccc4Cl)noc3C)c2cc1C	CHOP inhibitor 76
CC(=O)NC1C(=O)N=C(SC(C)C(=O)Nc2cccc(Cl)c2)NC1=O (centres undefined)	Lmaj promast 63
O=C1c2ccccc2-c2c1cccc2C(=O)N1CCCCC1	none
OC(COc1ccc2c(c1)OCO2)CN1CCCCC1 (centres undefined)	none
Oc1ccccc1-c1nc2c3ccccc3c3ccccc3c2[nH]1	none (no result: Lmaj promast, Arbovirus anti, WT yeast gro inh)
OC(CNCc1ccco1)Cn1c2ccccc2c2ccccc21 (centres undefined)	none
CNC(=O)[C@H]1O[C@@H](n2cnc3c(NCc4ccc(N)cc4)ncnc32)C(O)[C@H]1O (some centres undefined)	none (no result: Lmaj promast, Arbovirus anti, WT yeast gro inh)
COC(=O)c1cc(CN2CCN(c3ccccc3C)CC2)ccc1O	CHOP inhibitor 72.0
CCCCn1c(-c2ccccc2)cnc1SCC(=O)NCCc1ccc(OC)c(OC)c1	Lmaj promast 66.3
O=[N+]([O-])c1ccc(CN2CCN(Cc3c[nH]c4ccccc34)CC2)cc1	Lmaj promast 83.2
COc1ccc(-c2cc3ccccc3oc2=O)cc1NC(=O)c1ccc([N+](=O)[O-])o1	Lmaj promast 85
CC(C)OC(=O)CSc1nnc(-c2ccc(Cl)cc2Cl)o1	none
CC(C)CC(=O)CN1C(=O)C2(OCCO2)c2ccccc21	CHOP inhibitor 75
O=C(N/C(=C\c1ccc(Br)cc1)C(=O)N1CCCC1)c1ccccc1F	none
CC/C=C/C(=O)N1CC2(CC(c3cccc(NC(=O)COc4ccc(Cl)cc4)c3)=NO2)C[C@H]1C(N)=O (some centres undefined)	none (no result: Lmaj promast, Arbovirus anti, WT yeast gro inh)
CNC(=S)N/N=C/c1c(C)cccc1Cl	none (no result: Lmaj promast, Arbovirus anti, WT yeast gro inh)
COc1cccc2c1C(=O)c1c(O)c3c(c(O)c1C2=O)C[C@@](O)(C(=O)CO)C[C@@H]3O[C@H]1C[C@H](N)[C@H](O)[C@H](C)O1	Lmaj promast 100, WT yeast gro inh 59 (no result: CHOP inhibitor)
Fc1ccccc1-c1csc(=Nc2cccnc2)n1CCCn1ccnc1	Lmaj promast 76
COc1ccc(OCCCN2CCCC(C)C2)cc1 (centres undefined)	Lmaj promast 97
CC1=NNC(=O)C1C(c1ccccc1)C(C#N)C#N (centres undefined)	none
N#Cc1ccc(/C=C\c2nccc3c2[nH]c2ccccc23)cc1	CHOP inhibitor 78
O=C(CN1CCCCCC1)N/N=C/c1cccs1	Arbovirus anti 46.1
CCOc1ccccc1OCCCCN1CCCC1	none
O=C(Nc1ccc2oc(-c3ccccc3Cl)nc2c1)c1cncc(Br)c1	CHOP inhibitor 71
CCOc1ccc(NC(=O)C2CC(=O)N(C(C)C)C2)cc1 (centres undefined)	WT yeast gro inh 63
COc1ccc(CN2C(=O)CC(C(=O)NCCc3ccc(S(N)(=O)=O)cc3)SC2=Nc2ccccc2)cc1 (centres undefined)	none
COc1ccc(/C=N/NC(=O)c2ccc3nc[nH]c3c2)cc1	none (no result: Lmaj promast, Arbovirus anti, WT yeast gro inh)
CCOc1ccc(CSCCNC(=S)Nc2ccc(OC)cc2)cc1	none (no result: Lmaj promast, Arbovirus anti, WT yeast gro inh)
CSc1ccccc1NC(=O)COc1ccc(Cl)cc1	CHOP inhibitor 76.5
Cc1ccc(Cn2nnc3c(=O)n(CC(=O)NCc4ccccc4)cnc32)cc1	none
Oc1[nH]c2ccccc2c1N=Nc1ccc(C(F)(F)F)cn1	Lmaj promast 55
O=C(NCc1ccc2c(c1)OCO2)c1ccc(COc2cccc(Cl)c2)o1	WT yeast gro inh 69
Cc1ccc(C)c(OCCn2c(=O)c3c(ncn3C3CCCC3)n(Cc3ccccc3)c2=O)c1	Lmaj promast 96
COc1ccc(OC)c(-c2cc(C(=O)Nc3c(C)nn(Cc4ccccc4)c3C)no2)c1	WT yeast gro inh 60
O=C(c1c(F)c(F)c(F)c(F)c1F)N1CCN(c2cccc(C(F)(F)F)c2)CC1	CHOP inhibitor 82
O=C(c1cc(C2CC2)on1)N1CCN(C(c2ccccc2)c2ccccc2)CC1	none
O=C(Nc1ccc2c(c1)oc1ccccc12)c1ccc2c(c1)OCO2	none
CCc1cccc(OCCn2ccnc2)c1	none
O=C(Cc1ccccc1)NNC(=O)Nc1ccccc1	none
CCc1c(O)c(/C(C)=N\O)c(=O)n(-c2ccccc2)c1-c1ccccc1	Lmaj promast 67
CCN(CC)S(=O)(=O)c1ccc(OC(C)C)c(NC(=O)c2c3c(nc4ccccc24)CCN(Cc2ccccc2)C3)c1	Lmaj promast 58
CCCn1c(NCc2ccc3c(c2)OCO3)nc2ccccc21	Lmaj promast 82
NC(=O)[C@@H]1CCOc2c(I)cc([N+](=O)[O-])cc2C(=O)N[C@@H](CO)C(=O)NCC(=O)N1	none
Cc1cc(C)n(NC(=S)NC2CCCC2)c(=O)c1C#N	none (no result: Lmaj promast, Arbovirus anti, WT yeast gro inh)
CC1=C(C(=O)Nc2ccccc2)C(c2ccc(C)cc2)N=C(Nc2nc3ccccc3o2)N1 (centres undefined)	CHOP inhibitor 88
COc1ccc(/C=C/C(=O)c2oc3ccc(F)cc3c2C)cc1	none
Cc1nn(-c2ccccc2)c(Cl)c1/C=C1\C(=O)N(C)C(=S)N1C	none
CCCCOc1ccc(CNn2c(C)nc3ccccc3c2=O)cc1	CHOP inhibitor 81
Clc1ccccc1OCCN1CCC(Cc2ccccc2)CC1	Lmaj promast 89.9
CC(C)(C)OC(=O)N1CCC(CNC(=O)c2cccs2)CC1	none (no result: Lmaj promast, Arbovirus anti, WT yeast gro inh)
Cc1ccc(NC2=NCC(=O)N2Cc2cccs2)cc1C	none
COc1ccccc1N(CC(=O)NC1CCCC1)C(=O)c1oc(C(C)(C)C)cc1C	Lmaj promast 62
CC(C)CCNC(=O)NC(=O)COC(=O)/C=C/c1cnc2ccccc2n1	none
O=C(NNc1c(Cl)cccc1Cl)c1cccs1	none (no result: Lmaj promast, Arbovirus anti, WT yeast gro inh)
CCOC(=O)C1CCCN(C(=O)c2cc3c(C)nc4ccccc4c3o2)C1 (centres undefined)	Lmaj promast 77
Cc1ccc(NC(=O)COC(=O)c2ccccc2Nc2ccccc2)cc1	CHOP inhibitor 76.9
COc1ccc(OC)c(-c2cc(C(=O)N3CCc4ccccc4C3)no2)c1	WT yeast gro inh 62
c1cncc(-c2nc(NCC3COc4ccccc4O3)c3ccccc3n2)c1 (centres undefined)	Lmaj promast 77, WT yeast gro inh 67
CN1CCN(C(=O)c2cc3nc(-c4ccc(F)cc4)cc(C(F)(F)F)n3n2)CC1	none

Screens deposited in PubChem BioAssay by several laboratories.
